# According to the supplement of paper PMC8728848:
# Only a selection was taken, and the strongest signals are over-represented in it overall.
# B1: SspB (Streptococcus gordonii), P16952 (protein)
# chain: MKNKKEVYGFRKSKVAKTLCGAVLGTALIAFADKAVFADEVTETTSTSTVEVATTGNPATNLPEAQGEMSQVAKESQAKAGSKESALPVEVSSADLDKAVADAKSAGVKVVQDETKDKGTATTATDNAQKQDEIKSDYAKQAEEIKTTTEAYKKEVAAHQAETDKINAENKAADDKYQKDLKSHQEEVEKINTANATAKAEYEAKLAQYQKDLATVKKANEDSQQDYQNKLSAYQTELARVQKANAEAKEAYEKAVKENTAKNEALKVENEAIKQRNETAKATYEAAMKQYEADLAAIKKANEDNDADYQAKLAAYQTELARVQKANAEAKEAYDKAVKENTAKNTAIQAENEAIKQRNETAKATYDAAVKKYEADLAAVKQANATNEADYQAKLAAYQTELARVQKANADAKATYEKAVEDNKAKNAAIKAENEEIKQRNAVAKTDYEAKLAKYEADLAKYKKEFAAYTAALAEAESKKKQDGYLSEPRSQSLNFKSEPNAIRTIDSSVHQYGQQELDALVKSWGISPTNPDRKKSRAYSYFNAINSNNTYAKLVLEKDKPVDVTYTGLKNSSFNGKKISKVVYTYTLKETGFNDGTKMTMFASSDPTVTAWYNDYFTSTNINVKVKFYDEEGQLMNLTGGLVNFSSLNRGNGSGAIDKDAIESVRNFNGRYIPISGSSIKIHENNSAYADSSNAEKSLGARWNTSEWDTTSSPNNWYGAIVGEITQSEISFNMASSKSGNIWFAFNSNINAIGVPTKPVAPTAPTQPMYETEKPLEPAPVAPSYENEPTPPVKTPDQPEPSKPEEPTYETEKPLEPAPVAPSYENEPTPPVKTPDQPEPSKPEEPNYETEKPLEPAPVAPSYENEPTPPVKIPDQPEPSKPEEPTYDPLPTPPLAPTPKQLPTPPVVPTVHFHYSSLLAQPQINKEIKNEDGVDIDRTLVAKQSIVKFELKTEALTAGRPKTTSFVLVDPLPTGYKFDLDATKAASTGFDTTYDEASHTVTFKATDETLATYNADLTKPVETLHPTVVGRVLNDGATYTNNFTLTVNDAYGIKSNVVRVTTPGKPNDPDNPNNNYIKPTKVNKNKEGLNIDGKEVLAGSTNYYELTWDLDQYKGDKSSKEAIQNGFYYVDDYPEEALDVRPDLVKVADEKGNQVSGVSVQQYDSLEAAPKKVQDLLKKANITVKGAFQLFSADNPEEFYKQYVATGTSLVITDPMTVKSEFGKTGGKYENKAYQIDFGNGYATEVVVNNVPKITPKKDVTVSLDPTSENLDGQTVQLYQTFNYRLIGGLIPQNHSEELEDYSFVDDYDQAGDQYTGNYKTFSSLNLTMKDGSVIKAGTDLTSQTTAETDATNGIVTVRFKEDFLQKISLDSPFQAETYLQMRRIAIGTFENTYVNTVNKVAYASNTVRTTTPIPRTPDKPTPIPTPKPKDPDKPETPKEPKVPSPKVEDPSAPIPVSVGKELTTLPKTGTNDATYMPYLGLAALVGFLGLGLAKRKED
# Columns and labels:
# Test in all cases: glycan array binding signal (z-score within array); higher = stronger binding
# Details in all cases: glycan notation: IUPAC condensed, linker removed
# [1] = molecular target: Fuc(a1-2)[Gal(a1-3)]Gal(b1-4)Glc
# Outline: (§1)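 The binding signal is a Z-score computed within each array. Data were drawn from 3228 arrays in the Consortium for Functional Glycomics database, restricted to those with a known protein sequence. Scores were averaged over arrays of the same protein sequence at different concentrations or buffers, and over linkers, and negative values can be taken as non-binding.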
# [2] = molecular target: Fuc(a1-2)[Gal(a1-3)]Gal(b1-4)GlcNAc
# Outline: as §1
# [3] = molecular target: Fuc(a1-2)[Gal(a1-3)]Gal(b1-4)GlcNAc(b1-2)Man(a1-3)[Fuc(a1-2)[Gal(a1-3)]Gal(b1-4)GlcNAc(b1-2)Man(a1-6)]Man(b1-4)GlcNAc(b1-4)GlcNAc
# Outline: as §1
# [4] = molecular target: Fuc(a1-2)[GalNAc(a1-3)]Gal(b1-3)GlcNAc(b1-2)Man(a1-3)[Fuc(a1-2)[GalNAc(a1-3)]Gal(b1-3)GlcNAc(b1-2)Man(a1-6)]Man(b1-4)GlcNAc(b1-4)GlcNAc
# Outline: as §1
# [5] = molecular target: Fuc(a1-2)[GalNAc(b1-3)]Gal
# Outline: as §1
# [6] = molecular target: Fuc(a1-3)[Gal(b1-4)]GlcNAc
# Outline: as §1
# [7] = molecular target: Fuc(a1-3)[Gal3S(b1-4)]GlcNAc6S
# Outline: as §1
# Gal(a1-3)Gal(b1-3)GlcNAc = molecular target: Gal(a1-3)Gal(b1-3)GlcNAc
# Outline: as §1
# Gal(a1-4)Gal(b1-4)Glc = molecular target: Gal(a1-4)Gal(b1-4)Glc
# Outline: as §1
# Gal(a1-6)Glc = molecular target: Gal(a1-6)Glc
# Outline: as §1
# [8] = molecular target: Gal(b1-3)Gal(b1-4)GlcNAc(b1-2)Man(a1-3)[Gal(b1-3)Gal(b1-4)GlcNAc(b1-2)Man(a1-6)]Man(b1-4)GlcNAc(b1-4)GlcNAc
# Outline: as §1
# [9] = molecular target: Gal(b1-3)GalNAc(b1-4)Gal(b1-4)Glc
# Outline: as §1
# [10] = molecular target: Gal(b1-3)GalNAc(b1-4)[Neu5Ac(a2-3)]Gal(b1-4)Glc
# Outline: as §1
# [11] = molecular target: Gal(b1-3)GlcNAc(b1-2)Man(a1-3)[Gal(b1-3)GlcNAc(b1-2)Man(a1-6)]Man(b1-4)GlcNAc(b1-4)GlcNAc
# Outline: as §1
# [12] = molecular target: Gal(b1-3)GlcNAc(b1-3)Gal(b1-3)GlcNAc
# Outline: as §1
# [13] = molecular target: Gal(b1-3)GlcNAc(b1-3)Gal(b1-4)[Fuc(a1-3)]GlcNAc(b1-6)[Gal(b1-3)GlcNAc(b1-3)]Gal(b1-4)Glc
# Outline: as §1
# Gal(b1-4)Glc = molecular target: Gal(b1-4)Glc
# Outline: as §1
# [14] = molecular target: Gal(b1-4)GlcNAc(b1-2)[Gal(b1-4)GlcNAc(b1-4)]Man(a1-3)[Gal(b1-4)GlcNAc(b1-2)Man(a1-6)]Man(b1-4)GlcNAc(b1-4)GlcNAc
# Outline: as §1
# [15] = molecular target: Gal(b1-4)GlcNAc(b1-3)[Gal(b1-4)GlcNAc(b1-6)]GalNAc
# Outline: as §1
# [16] = molecular target: Gal(b1-4)GlcNAc(b1-6)[Gal(b1-3)]GalNAc
# Outline: as §1
# [17] = molecular target: Gal3S(b1-4)[Fuc(a1-3)]Glc
# Outline: as §1
# [18] = molecular target: GalNAc(a1-3)GalNAc(a1-3)Gal(a1-4)Gal(b1-4)GlcNAc
# Outline: as §1
# [19] = molecular target: GalNAc(b1-3)Gal(a1-6)Gal(b1-4)Glc
# Outline: as §1
# Glc(b1-6)Glc = molecular target: Glc(b1-6)Glc
# Outline: as §1
# [20] = molecular target: GlcNAc(a1-4)Gal(b1-4)GalNAc
# Outline: as §1
# [21] = molecular target: GlcNAc(a1-4)Gal(b1-4)GlcNAc(b1-3)Gal(b1-4)[Fuc(a1-3)]GlcNAc(b1-3)Gal(b1-4)[Fuc(a1-3)]GlcNAc
# Outline: as §1
# Man(a1-6)Man = molecular target: Man(a1-6)Man
# Outline: as §1
# Man(b1-4)GlcNAc = molecular target: Man(b1-4)GlcNAc
# Outline: as §1
# [22] = molecular target: Neu5Ac(a2-3)Gal(b1-3)GlcNAc(b1-3)GalNAc
# Outline: as §1
# [23] = molecular target: Neu5Ac(a2-3)Gal(b1-4)[Fuc(a1-3)]GlcNAc(b1-3)Gal(b1-4)[Fuc(a1-3)]GlcNAc(b1-3)Gal(b1-4)[Fuc(a1-3)]GlcNAc
# Outline: as §1
binder,measurement,setting,value
B1,glycan array binding signal (z-score),[1],0.486
same,glycan array binding signal (z-score),[2],0.017
same,glycan array binding signal (z-score),[3],2.31
same,glycan array binding signal (z-score),[4],-0.556
same,glycan array binding signal (z-score),[5],0.761
same,glycan array binding signal (z-score),[6],-0.041
same,glycan array binding signal (z-score),[7],0.242
same,glycan array binding signal (z-score),Gal(a1-3)Gal(b1-3)GlcNAc,-0.597
same,glycan array binding signal (z-score),Gal(a1-4)Gal(b1-4)Glc,-1.22
same,glycan array binding signal (z-score),Gal(a1-6)Glc,0.072
same,glycan array binding signal (z-score),[8],-0.672
same,glycan array binding signal (z-score),[9],1.1
same,glycan array binding signal (z-score),[10],-1.62
same,glycan array binding signal (z-score),[11],0.616
same,glycan array binding signal (z-score),[12],-0.283
same,glycan array binding signal (z-score),[13],1.07
same,glycan array binding signal (z-score),Gal(b1-4)Glc,-0.34
same,glycan array binding signal (z-score),[14],1.08
same,glycan array binding signal (z-score),[15],5.73
same,glycan array binding signal (z-score),[16],-1.35
same,glycan array binding signal (z-score),[17],0.344
same,glycan array binding signal (z-score),[18],0.985
same,glycan array binding signal (z-score),[19],-0.859
same,glycan array binding signal (z-score),Glc(b1-6)Glc,-1.1
same,glycan array binding signal (z-score),[20],-0.557
same,glycan array binding signal (z-score),[21],3.03
same,glycan array binding signal (z-score),Man(a1-6)Man,2.65
same,glycan array binding signal (z-score),Man(b1-4)GlcNAc,-0.696
same,glycan array binding signal (z-score),[22],0.045
same,glycan array binding signal (z-score),[23],0.022
